Measurements published in PubChem BioAssay AID1159580 (chemical genetic matrix, 2015).
Among all 5,500 compounds or so, about 2,000 (36%) were called active. Another 18% or so got no clear call; they are omitted. Rule as the data show it: active = normalized growth mostly below about 0.91 (no sharp cut-off); inconclusive = no clear call, values can overlap the other calls; inactive = mostly above about 0.92. The list shows a part of the results.

Assay: chemical genetic growth profiling, strain panel (AID 1159580);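 also: tested at 20 µM; growth read once vehicle control cultures reached saturation at 30 °C; 1 = growth at the plate median or of vehicle wells; lower values mean less growth of the strain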
Settings: S. cerevisiae deletion strains, growth OD

Measured: normalized growth

CCC(=O)OCC(=O)C1(OC(=O)CC)C(C)CC2C3C(Cl)CC4=CC(=O)C=CC4(C)C3C(O)CC21C (stereo not given)
inactive: locus YAL021C, strain ccr4, active compounds read low 1.02 | locus YAL026C, strain drs2, active compounds read low 1.03 | locus YAL030W, strain snc1, active compounds read low 1.01 | locus YBL061C, strain skt5, active compounds read low 1.01 | locus YBR009C, strain hhf1, active compounds read low 1.09 | locus YBR023C, strain chs3, active compounds read low 1.02 | locus YBR171W, strain sec66, active compounds read low 1.04 | locus YBR231C, strain swc5, active compounds read low 1.02 | locus YBR279W, strain paf1, active compounds read low 1.01 | locus YCL011C, strain gbp2, active compounds read low 1.06 | locus YCL016C, strain dcc1, active compounds read low 1.04 | locus YCL069W, strain vba3, active compounds read low 1.04 | locus YCR088W, strain abp1, active compounds read low 1.03 | locus YDL005C, strain med2, active compounds read low 1.02 | locus YDL040C, strain nat1, active compounds read low 1.01 | locus YDR001C, strain nth1, active compounds read low 1.04 | locus YDR069C, strain doa4, active compounds read low 1.02 | locus YDR137W, strain rgp1, active compounds read low 1.03 | locus YDR159W, strain sac3, active compounds read low 1.01 | locus YDR195W, strain ref2 1 | locus YDR297W, strain sur2, active compounds read low 1.03 | locus YDR334W, strain swr1, active compounds read low 1.02 | locus YDR335W, strain msn5, active compounds read low 1.05 | locus YDR392W, strain spt3, active compounds read low 1.08 | locus YEL003W, strain gim4, active compounds read low 1.04 | locus YEL037C, strain rad23, active compounds read low 1.05 | locus YEL061C, strain CIN8 (second series), active compounds read low 1.02 | locus YER015W, strain faa2, active compounds read low 1.01 | locus YER016W, strain bim1, active compounds read low 1.04 | locus YER111C, strain swi4, active compounds read low 1.04 | locus YER155C, strain BEM2 (second series), active compounds read low 1.08 | locus YFR010W, strain ubp6, active compounds read low 1.02 | locus YGL167C, strain pmr1, active compounds read low 1.06 | locus YGL173C, strain kem1, active compounds read low 1.02 | locus YGL227W, strain vid30, active compounds read low 1.01 | locus YGL240W, strain doc1, active compounds read low 1.01 | locus YGL253W, strain hxk2, active compounds read low 1.02 | locus YHR013C, strain ard1, active compounds read low 1.08 | locus YHR027C, strain rpn1, active compounds read low 1.03 | locus YHR142W, strain chs7, active compounds read low 1.04 | locus YJL092W, strain hpr5, active compounds read low 1.04 | locus YJL095W, strain BCK1 (second series), active compounds read low 1.06 | locus YJL115W, strain asf1, active compounds read low 1.02 | locus YJL129C, strain trk1, active compounds read low 0.987 | locus YJL154C, strain vps35, active compounds read low 1.03 | locus YJL164C, strain tpk1, active compounds read low 1.07 | locus YJL166W, strain qcr8, active compounds read low 1 | locus YKL160W, strain elf1, active compounds read low 1.04 | locus YKR026C, strain gcn3, active compounds read low 1.03 | locus YKR091W, strain srl3, active compounds read low 1.03 | locus YLL001W, strain dnm1, active compounds read low 1.06 | locus YLL026W, active compounds read low 1.04 | locus YLL041C, strain sdh2, active compounds read low 1.05 | locus YLR027C, strain aat2, active compounds read low 1.06 | locus YLR221C, strain rsa3, active compounds read low 1.07 | locus YLR258W, strain gsy2, active compounds read low 1.07 | locus YLR262C, strain YPT6 (second series), active compounds read low 1.04 | locus YLR320W, strain mms22, active compounds read low 1.02 | locus YLR342W, strain FKS1, active compounds read low 1.03 | locus YLR357W, strain rsc2, active compounds read low 1.09 | locus YLR370C, strain arc18, active compounds read low 1.03 | locus YLR384C, strain iki3, active compounds read low 1.03 | locus YML120C, strain ndi1, active compounds read low 1.02 | locus YMR058W, strain fet3, active compounds read low 1.02 | locus YMR125W, strain sto1, active compounds read low 1.07 | locus YMR129W, active compounds read low 1.03 | locus YMR205C, strain PFK2, active compounds read low 1.02 | locus YMR231W, strain pep5, active compounds read low 1.03 | locus YNL071W, strain lat1, active compounds read low 1.02 | locus YNL209W, strain ssb2, active compounds read low 1.01 | locus YNL248C, strain rpa49, active compounds read low 1.03 | locus YNL322C, strain KRE1 (second series), active compounds read low 1.01 | locus YNR049C, strain mso1, active compounds read low 1.03 | locus YOR001W, strain rrp6, active compounds read low 1.04 | locus YOR070C, strain gyp1, active compounds read low 1.02 | locus YOR080W, strain dia2, active compounds read low 1.02 | locus YOR083W, strain WHI5, active compounds read low 1.04 | locus YOR106W, strain vam3, active compounds read low 1 | locus YOR265W, strain rbl2, active compounds read low 1.02 | locus YOR270C, strain vph1, active compounds read low 0.923 | locus YOR290C, strain snf2, active compounds read low 1.06 | locus YPL051W, strain arl3, active compounds read low 1.04 | locus YPL078C, strain atp4, active compounds read low 0.999 | locus YPL106C, strain sse1, active compounds read low 1.12 | locus YPL240C, strain hsp82, active compounds read low 1.02
